The values below come from PubChem BioAssay (Tox21).

A number with no mark means an inactive call. Where a call stands in place of a potency, no number is given. The source made the active and inactive calls. Calls follow the shape of the dose curve; as a rule, active = well fitted cell-killing curve with a large enough effect in the repeat runs; inconclusive = weak or mixed curves, or effect the other way; inactive = flat fitted curve, though single readings scatter.

The nature of this assay: qHTS assay to identify small molecule HDAC inhibitors - cell viability counter screen (AID 1259365). Also: nearly all actives have a fitted effect of over 50% in size. Particulars: HCT-116 viability, CellTiter-Glo ATP luminescence, 2 h; series mostly up to 92.4 µM; activity change, negative = cytotoxicity: at the top concentration. An excerpt:
U.S. Tox21 Program National Center for Advancing Translational Sciences [NCATS] NIH Chemical Genomics Center [NCGC] U.S. Environmental Protection Agency [EPA] National Institutes of Environmental Health Sciences [NIEHS] National Toxicology Program [NTP] U.S. Food and Drug Administration [FDA] Tox21 Assay Overview: Histone deacetylases (HDACs) are a group of epigenetic enzymes that regulate gene expression by histone deacetylation. HDACs are capable of introducing epigenetic modifications and such aberrations contribute to the onset and progression of several human diseases, thus making HDACs a popular therapeutic target. For identifying endogenous class I/II HDAC inhibitors a homogenous, luminogenic HDAC I/II cell based assay was used to measure the relative activity of class I and II HDACs from cells. Wild type HCT-116 cells were used to screen Tox21 compound libraries for identifying class I/II HDAC inhibitors.
Tox21 Assay Protocol Summary: HCT-116 cells were dispensed at 1,500 per well in 5uL of culture medium into white solid bottom 1536-well plates (Greiner Bio-One, Monroe, NC) using a Multidrop Combi (Thermo Scientific, Waltham, MA) dispenser. The assay plates were incubated at 37 C and 5% CO2 for an overnight, and then 23nL of compounds dissolved in DMSO and positive control were transferred using a Pintool station (Wako, San Diego, CA). The assay plates were incubated at 37C and 5% CO2 for 2hr. After compound treatment, 4uL of CellTiter-Glo reagent (Promega Corporation, Madison, WI) was added to each well of the assay plates using Flying Reagent Dispenser (FRD, Aurora Discovery, San Diego, CA) and incubated the assay plates at room temperature for 30min. The luminescence signal was quantified using a ViewLux plate reader (Perkin Elmer, Shelton, CT).
On to `Nc1cccc(N)n1`, for which the Potency entry was “inactive”.
`C[n+]1ccn(CCO)c1`: the Potency entry is “inactive”.
Regarding `Nc1cccc(C(F)(F)F)c1`, the Potency result was “inactive”.
Consider `CC(=O)Nc1ccc(CC(=O)O)cc1`, for which the Potency result was “inactive”.
For the compound `CC(C)=CCC/C(C)=C/C=O`, the Potency entry was “inactive”.
For the compound `C[Si](C)(C)N[Si](C)(C)C`, the Potency result is “inactive”.
The same measure, in the same setting: the value for `C=CC(=O)NCOCCCC` was “inactive”; that for `CC(=O)OCCC(C)C` was “inactive”.
As for `COc1ccccc1[N+](=O)[O-]`, the Potency result was “inactive”.
With `CO[Si](CCCNCCN)(OC)OC`, the “activity change, negative = cytotoxicity” value is 2.73%.
Consider `CC(C)(C)NC[C@H](O)COc1nsnc1N1CCOCC1`, for which the Potency result is “inactive”.
`NC(=O)c1ncn([C@@H]2O[C@H](CO)[C@@H](O)[C@H]2O)n1`: the “activity change, negative = cytotoxicity” value is 14.1%.
Consider `Clc1cccc(Cl)c1NC1=NCCN1`, for which the Potency result was “inactive”.
With `OCC(O)CS` (stereo not given), the Potency entry is “inactive”.
With `O=C(NCC1CCCCN1)c1cc(OCC(F)(F)F)ccc1OCC(F)(F)F` (stereo not given), the Potency result is “inactive”.
`Brc1ccc(Oc2ccc(Br)cc2)cc1`: the Potency entry was “inactive”.
Take `COc1ccc([C@@H]2CC(=O)c3c(O)cc(O[C@@H]4O[C@H](CO[C@@H]5O[C@@H](C)[C@H](O)[C@@H](O)[C@H]5O)[C@@H](O)[C@H](O)[C@H]4O)cc3O2)cc1OC`: the Potency result was “inactive”.
Regarding `O=C(O)C1=NN(c2ccc(S(=O)(=O)O)cc2)C(=O)C1`, the Potency result is “inactive”.
As for `O=C(c1ccccc1)c1ccc(O)c(O)c1O`, the Potency entry is “inactive”.
Turning to `CC(C)(CO)CO`, the Potency entry is “inactive”.
As for `c1cnc2c(c1)ccc1cccnc12`, the Potency result is “inactive”.
As for `Cc1cc(CC(=O)O)n(C)c1C(=O)c1ccc(Cl)cc1`, the Potency result is “inactive”.
In the case of `CCCCCCCC(=O)O`, the Potency result was “inactive”.
On to `CC(C=O)Cc1ccc(C(C)(C)C)cc1` (stereo not given), for which the Potency entry is “inactive”.
As for `Cc1ccccc1C=O`, the Potency result was “inactive”.
Same read-out and setting: the value for `CCCN(CCC)C(=O)SCC` was “inactive”; that for `OCC(CO)(CO)CO` was “inactive”.
On the same count and under the same terms, the value for `CN=C(NC#N)NCCSCc1nc[nH]c1C` was “inactive”; that for `NC(=O)NC(N)=O` was “inactive”.
Consider `COc1cc(NC(=O)CC(C)=O)c(OC)cc1Cl`, for which the Potency result is “inactive”.
In the case of `CC(=O)c1nccs1`, the Potency entry is “inactive”.
As for `O=C1OC(=O)c2c(Cl)c(Cl)c(Cl)c(Cl)c21`, the Potency entry is “inactive”.
Same read-out and setting: the value for `COc1ccc2cc3[n+](cc2c1OC)CCc1cc2c(cc1-3)OCO2` was “inactive”; that for `CCN(CC)CCNC(=O)c1ccc(N)cc1` was “inactive”; that for `CCOC(=O)CC(=O)OCC` was “inactive”.
Regarding `CC(=O)OCc1ccc2c(c1)OCO2`, the Potency entry is “inactive”.
Consider `Cc1ncc(CO)c(CO)c1O`, for which the Potency result was “inactive”.
Take `O=C(O)Cc1c[nH]c2ccccc12`: the Potency result was “inactive”.
Turning to `CCCCCC(C)=O`, the Potency result is “inactive”.
For the compound `CC1(C)C(=O)N(Cl)C(=O)N1Cl`, the Potency entry was “inactive”.
